Test results from PubChem BioAssay (NCATS).
Results filed as inconclusive are left out. Activity calls are given as the source filed them. The call rests on the fitted dose curve; in most records, active means well fitted curve in the direction sought with a large enough effect; inconclusive means small, poorly fitted or top-dose-only effect, or another doubt; inactive means no such curve, though single readings can be large; an effect the other way counts as inactive or inconclusive.

Experiments:
[1] = target: Protein phosphatase 1D (Homo sapiens) (UniProt O15297); experiment: RapidFire Mass Spectrometry qHTS Assay for Modulators of WT P53-Induced Phosphatase 1 (WIP1) (AID 1347424);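 further: amount of dephosphorylated VEPPL-S-QETFS peptide product formed by WIP1; series mostly up to about 63 µM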
Procedure, shortened: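 10 nM WIP1 preincubated with compounds 1 hr at room temperature in pH 7.5 Tris buffer with 30 mM MgCl2, 1 mM TCEP; 2 uM VEPPL-pS-QETFS phosphopeptide for 5 min, formic acid quench; dephosphorylated product quantified by RapidFire MS against labelled standard.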

[2] = target: Protein phosphatase 1D (Homo sapiens) (UniProt O15297); experiment: Rhodamine-PBP qHTS Assay for Modulators of WT P53-Induced Phosphatase 1 (WIP1) (AID 1347425)
Procedure, shortened: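 WIP1 (5 nM final) was preincubated with compound for 1 hour at room temperature. It then dephosphorylated 10 uM VEPPL-pS-QETFS peptide in Tris-HCl pH 7.5 with 30 mM MgCl2. Released Pi was detected by 10 uM Rh-PBP fluorescence (ex 525/em 598 nm) read at 1-min intervals for 11 min, as delta f1 - f0.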

[3] = Primary qHTS for inhibitors of La Crosse Virus (LACV) - induced cell death in SH-SY5Y cells (AID 1508616);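 further: top concentration of the series differs between compounds; higher means more rescue of cells from virus-induced death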
Procedure, shortened: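 Readout was luminescence from ATPLite 1step added after a 6-day LACV infection (0.01 MOI) of SH-SY5Y cells that had received pin-transferred compound 24 hr after seeding.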

[4] = target: Calcium and integrin-binding protein 1 (Homo sapiens) (UniProt Q99828); experiment: Primary qHTS for Identification of Calcium Integrin Binding Protein 1 (CIB1) Competitor (AID 1508620);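 further: GST tagged CIB1 binding a fluorescein labelled alphaIIb integrin peptide tracer; top concentration of the series differs between compounds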
Procedure, shortened: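 Fluorescence polarization competition: GST-tagged CIB1 (1 uM final) preincubated with compound 15 min at room temperature, then FITC-labelled alphaIIb peptide (100 nM final) added. After 15 min at room temperature, polarization read at Ex 480/Em 540.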

Measured: Potency

Chain of Calcium and integrin-binding protein 1 (Homo sapiens) (Q99828 whole entry, looked up): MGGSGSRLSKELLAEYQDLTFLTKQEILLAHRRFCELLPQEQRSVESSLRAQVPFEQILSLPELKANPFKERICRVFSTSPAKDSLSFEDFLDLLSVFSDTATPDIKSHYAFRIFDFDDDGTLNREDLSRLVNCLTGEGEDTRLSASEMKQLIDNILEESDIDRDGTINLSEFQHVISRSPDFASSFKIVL
Chain of Protein phosphatase 1D (Homo sapiens) (O15297 whole entry, looked up): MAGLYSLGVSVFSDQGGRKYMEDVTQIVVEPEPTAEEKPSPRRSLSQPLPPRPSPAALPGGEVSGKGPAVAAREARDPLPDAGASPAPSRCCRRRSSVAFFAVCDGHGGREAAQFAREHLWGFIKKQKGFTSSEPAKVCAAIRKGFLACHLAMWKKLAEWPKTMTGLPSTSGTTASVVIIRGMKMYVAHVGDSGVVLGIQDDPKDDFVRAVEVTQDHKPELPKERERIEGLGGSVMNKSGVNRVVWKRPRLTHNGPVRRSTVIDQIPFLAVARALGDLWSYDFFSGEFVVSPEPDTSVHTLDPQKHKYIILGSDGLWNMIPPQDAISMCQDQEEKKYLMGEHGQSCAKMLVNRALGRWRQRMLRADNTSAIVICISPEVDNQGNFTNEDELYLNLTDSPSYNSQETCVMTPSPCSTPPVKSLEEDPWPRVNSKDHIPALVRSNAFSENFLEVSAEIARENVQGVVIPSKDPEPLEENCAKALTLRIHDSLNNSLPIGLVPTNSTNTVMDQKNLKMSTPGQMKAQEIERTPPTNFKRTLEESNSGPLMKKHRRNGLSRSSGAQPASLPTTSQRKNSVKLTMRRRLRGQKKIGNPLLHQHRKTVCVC

CC(C)C(=O)Nc1cccc(C2CN3CCSC3=N2)c1 (stereo unspecified)
inactive: all assays above

CCC(=O)Oc1ccc2c(c1)CC[C@@H]1[C@@H]2CC[C@@]2(C)[C@H]1C[C@@H](OC(=O)CC)[C@@H]2OC(=O)CC
inactive: all assays above

CC1(C)S[C@@H]2[C@H](NC(=O)C(c3ccccc3)S(=O)(=O)O)C(=O)N2[C@H]1C(=O)O (stereo partly specified)
inactive: all assays above

COc1ccccc1N1CCN(CC(O)COc2cc(OC)c(OC)c(OC)c2)CC1 (stereo unspecified)
inactive: all assays above

CCCCN(CCN(CCCC)C(=O)N1CCOCC1)C(=O)N1CCOCC1
inactive: all assays above

Cc1cc(=O)oc2cc(O[C@@H]3SC[C@@H](O)[C@H](O)[C@H]3O)ccc12
inactive: all assays above

CCN1CCCC1CN (stereo unspecified)
inactive: all assays above

CCOC(=O)C1=C(C)NC(C)=C(C(=O)OCC)C1c1ccccc1/C=C/C(=O)OC(C)(C)C
inactive: all assays above

O=C1Nc2cc(Cl)ccc2Oc2ccccc21
inactive: all assays above
